Data on 35 targets can be found in the supplement of paper PMC10849652.

About 7,900 targets were measured; listed, in parts, are those with a hit and a random draw of the rest. About 0.6% of all pairs of compound and target were hits. Unmarked numbers belong to inactive results.

Chain of UniProt O75674 (O75674 whole entry, looked up): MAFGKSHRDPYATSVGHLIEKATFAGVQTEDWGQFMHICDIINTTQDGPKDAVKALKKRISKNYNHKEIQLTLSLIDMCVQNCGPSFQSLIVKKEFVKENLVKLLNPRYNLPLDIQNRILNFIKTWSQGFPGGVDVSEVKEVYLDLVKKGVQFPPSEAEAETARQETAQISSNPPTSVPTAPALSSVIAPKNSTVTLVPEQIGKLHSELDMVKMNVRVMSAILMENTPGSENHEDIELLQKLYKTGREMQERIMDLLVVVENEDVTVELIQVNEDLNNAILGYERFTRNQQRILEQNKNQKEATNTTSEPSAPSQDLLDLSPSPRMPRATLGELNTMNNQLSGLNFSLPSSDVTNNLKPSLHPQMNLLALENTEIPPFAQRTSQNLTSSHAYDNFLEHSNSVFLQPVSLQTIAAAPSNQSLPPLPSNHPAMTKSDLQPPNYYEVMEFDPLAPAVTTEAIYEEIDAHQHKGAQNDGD
Chain of WASHC2C, A0A096LPC5 (A0A096LPC5 whole entry, looked up): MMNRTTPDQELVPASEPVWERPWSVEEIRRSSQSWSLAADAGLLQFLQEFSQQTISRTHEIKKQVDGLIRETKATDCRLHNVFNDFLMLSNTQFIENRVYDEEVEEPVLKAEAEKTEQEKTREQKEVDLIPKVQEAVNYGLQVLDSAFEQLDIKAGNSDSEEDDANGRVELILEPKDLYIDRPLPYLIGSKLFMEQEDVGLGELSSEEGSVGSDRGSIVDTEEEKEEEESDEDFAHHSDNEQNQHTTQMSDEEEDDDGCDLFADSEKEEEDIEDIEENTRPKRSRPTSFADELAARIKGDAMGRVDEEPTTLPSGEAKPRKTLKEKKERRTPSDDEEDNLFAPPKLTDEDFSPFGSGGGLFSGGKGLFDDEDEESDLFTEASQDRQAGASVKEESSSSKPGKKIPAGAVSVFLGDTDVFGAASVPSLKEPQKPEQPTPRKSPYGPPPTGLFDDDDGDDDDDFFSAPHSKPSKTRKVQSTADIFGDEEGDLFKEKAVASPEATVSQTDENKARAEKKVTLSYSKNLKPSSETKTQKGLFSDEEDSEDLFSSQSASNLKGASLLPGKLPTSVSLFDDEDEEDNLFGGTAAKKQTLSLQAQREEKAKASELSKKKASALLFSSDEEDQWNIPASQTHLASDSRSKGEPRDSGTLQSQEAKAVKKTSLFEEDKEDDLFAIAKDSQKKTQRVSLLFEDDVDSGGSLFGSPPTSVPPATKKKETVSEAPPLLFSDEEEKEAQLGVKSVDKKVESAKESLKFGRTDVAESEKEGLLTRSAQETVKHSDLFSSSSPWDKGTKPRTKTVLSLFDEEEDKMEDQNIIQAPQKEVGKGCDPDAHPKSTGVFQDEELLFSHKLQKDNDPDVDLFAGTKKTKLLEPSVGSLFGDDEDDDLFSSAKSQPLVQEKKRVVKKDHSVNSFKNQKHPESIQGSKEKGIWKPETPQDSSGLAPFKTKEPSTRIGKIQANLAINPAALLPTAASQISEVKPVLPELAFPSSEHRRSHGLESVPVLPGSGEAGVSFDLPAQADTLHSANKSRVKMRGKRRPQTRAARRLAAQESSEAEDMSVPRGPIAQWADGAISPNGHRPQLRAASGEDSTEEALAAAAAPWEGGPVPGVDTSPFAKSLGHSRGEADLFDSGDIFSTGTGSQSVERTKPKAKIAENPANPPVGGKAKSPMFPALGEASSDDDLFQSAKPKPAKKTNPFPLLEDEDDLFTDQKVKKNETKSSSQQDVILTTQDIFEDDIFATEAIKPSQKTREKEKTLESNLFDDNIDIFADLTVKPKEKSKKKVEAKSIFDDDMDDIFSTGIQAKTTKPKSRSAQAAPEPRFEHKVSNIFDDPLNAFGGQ
Chain of UniProt P61960 (P61960 whole entry, looked up): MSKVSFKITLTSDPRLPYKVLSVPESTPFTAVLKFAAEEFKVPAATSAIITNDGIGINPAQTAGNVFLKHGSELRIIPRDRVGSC
Chain of UniProt Q92890 (Q92890 whole entry, looked up): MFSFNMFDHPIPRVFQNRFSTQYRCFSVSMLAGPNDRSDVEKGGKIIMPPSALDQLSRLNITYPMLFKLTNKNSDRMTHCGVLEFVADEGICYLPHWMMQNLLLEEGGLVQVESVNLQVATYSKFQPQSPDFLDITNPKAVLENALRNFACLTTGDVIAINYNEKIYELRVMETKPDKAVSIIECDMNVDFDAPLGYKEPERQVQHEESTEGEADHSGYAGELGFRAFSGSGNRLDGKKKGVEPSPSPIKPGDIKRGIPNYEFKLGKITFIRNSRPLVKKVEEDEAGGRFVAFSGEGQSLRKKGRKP
Chain of UniProt Q9NVA4 (Q9NVA4 whole entry, looked up): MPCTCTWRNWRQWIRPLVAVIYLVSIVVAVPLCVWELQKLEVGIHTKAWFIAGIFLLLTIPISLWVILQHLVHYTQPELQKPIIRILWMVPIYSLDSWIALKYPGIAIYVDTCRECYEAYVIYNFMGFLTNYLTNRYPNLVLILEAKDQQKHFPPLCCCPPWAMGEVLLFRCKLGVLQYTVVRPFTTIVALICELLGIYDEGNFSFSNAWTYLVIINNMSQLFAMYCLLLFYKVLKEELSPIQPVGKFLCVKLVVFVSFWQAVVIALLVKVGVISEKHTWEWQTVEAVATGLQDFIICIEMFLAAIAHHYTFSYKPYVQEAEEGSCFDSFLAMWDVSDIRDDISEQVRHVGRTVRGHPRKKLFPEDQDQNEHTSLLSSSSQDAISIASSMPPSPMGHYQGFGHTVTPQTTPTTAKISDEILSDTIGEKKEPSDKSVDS
Chain of UniProt Q8IY95 (Q8IY95 whole entry, looked up): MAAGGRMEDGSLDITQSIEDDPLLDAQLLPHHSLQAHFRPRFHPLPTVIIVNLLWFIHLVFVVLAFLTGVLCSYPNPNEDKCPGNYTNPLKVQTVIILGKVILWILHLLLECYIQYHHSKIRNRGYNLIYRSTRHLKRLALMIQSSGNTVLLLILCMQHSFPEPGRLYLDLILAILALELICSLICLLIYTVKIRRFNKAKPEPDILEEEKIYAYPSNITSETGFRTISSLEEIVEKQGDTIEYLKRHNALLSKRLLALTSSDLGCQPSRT
Chain of UniProt Q96LJ8 (Q96LJ8 whole entry, looked up): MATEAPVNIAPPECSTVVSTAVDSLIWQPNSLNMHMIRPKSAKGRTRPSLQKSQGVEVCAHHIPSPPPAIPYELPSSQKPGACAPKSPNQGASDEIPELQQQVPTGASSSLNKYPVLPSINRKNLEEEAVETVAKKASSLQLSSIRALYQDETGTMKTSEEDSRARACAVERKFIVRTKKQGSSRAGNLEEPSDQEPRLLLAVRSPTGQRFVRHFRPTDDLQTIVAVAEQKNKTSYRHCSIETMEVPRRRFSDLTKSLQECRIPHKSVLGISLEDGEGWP
Chain of UniProt Q6PID6 (Q6PID6 whole entry, looked up): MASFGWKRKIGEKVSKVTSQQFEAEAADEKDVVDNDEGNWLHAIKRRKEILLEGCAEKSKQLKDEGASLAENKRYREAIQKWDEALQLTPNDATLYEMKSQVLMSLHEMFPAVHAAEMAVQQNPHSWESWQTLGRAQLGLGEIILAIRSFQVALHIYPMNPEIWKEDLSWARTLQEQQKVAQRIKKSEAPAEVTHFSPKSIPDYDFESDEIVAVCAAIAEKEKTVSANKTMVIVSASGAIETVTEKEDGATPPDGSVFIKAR
Chain of UniProt P57081 (P57081 whole entry, looked up): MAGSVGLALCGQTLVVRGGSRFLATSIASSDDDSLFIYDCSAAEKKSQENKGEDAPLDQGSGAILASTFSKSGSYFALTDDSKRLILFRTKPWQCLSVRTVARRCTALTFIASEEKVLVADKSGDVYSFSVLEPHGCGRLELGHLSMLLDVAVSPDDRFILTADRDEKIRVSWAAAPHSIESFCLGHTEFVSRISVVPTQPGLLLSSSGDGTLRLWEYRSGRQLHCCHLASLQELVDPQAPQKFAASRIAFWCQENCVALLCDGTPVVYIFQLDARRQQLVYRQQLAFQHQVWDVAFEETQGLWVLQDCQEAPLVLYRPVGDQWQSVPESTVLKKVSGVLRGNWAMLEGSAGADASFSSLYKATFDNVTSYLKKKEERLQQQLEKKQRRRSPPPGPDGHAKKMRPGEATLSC
Chain of UniProt Q9Y5Z9 (Q9Y5Z9 whole entry, looked up): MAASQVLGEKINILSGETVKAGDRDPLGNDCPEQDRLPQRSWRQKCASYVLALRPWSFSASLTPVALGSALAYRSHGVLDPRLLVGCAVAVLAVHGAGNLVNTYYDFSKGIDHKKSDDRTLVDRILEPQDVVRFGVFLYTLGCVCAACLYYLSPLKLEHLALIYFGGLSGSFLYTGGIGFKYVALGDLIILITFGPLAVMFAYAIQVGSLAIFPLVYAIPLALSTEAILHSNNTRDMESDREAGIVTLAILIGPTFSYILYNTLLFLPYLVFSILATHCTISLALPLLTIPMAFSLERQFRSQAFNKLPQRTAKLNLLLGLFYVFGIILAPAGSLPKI
Chain of UniProt O75554 (O75554 whole entry, looked up): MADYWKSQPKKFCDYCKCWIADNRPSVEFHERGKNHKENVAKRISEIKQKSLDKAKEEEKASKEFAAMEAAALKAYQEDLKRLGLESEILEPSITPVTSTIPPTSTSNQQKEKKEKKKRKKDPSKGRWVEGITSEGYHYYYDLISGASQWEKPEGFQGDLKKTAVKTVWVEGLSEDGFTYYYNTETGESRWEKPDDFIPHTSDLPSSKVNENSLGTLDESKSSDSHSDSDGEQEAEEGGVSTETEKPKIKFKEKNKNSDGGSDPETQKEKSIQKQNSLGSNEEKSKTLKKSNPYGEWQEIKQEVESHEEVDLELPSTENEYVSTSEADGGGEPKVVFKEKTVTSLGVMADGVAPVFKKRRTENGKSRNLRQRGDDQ
Chain of UniProt Q5VZI3 (Q5VZI3 whole entry, looked up): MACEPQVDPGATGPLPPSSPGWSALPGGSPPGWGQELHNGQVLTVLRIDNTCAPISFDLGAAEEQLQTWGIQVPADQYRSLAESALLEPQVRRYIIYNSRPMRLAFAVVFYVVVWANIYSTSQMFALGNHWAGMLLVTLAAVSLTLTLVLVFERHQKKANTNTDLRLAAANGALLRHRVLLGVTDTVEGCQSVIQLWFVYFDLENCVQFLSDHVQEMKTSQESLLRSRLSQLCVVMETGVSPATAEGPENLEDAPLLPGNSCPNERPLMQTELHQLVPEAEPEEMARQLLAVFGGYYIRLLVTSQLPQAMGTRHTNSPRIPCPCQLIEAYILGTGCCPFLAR

Compound in the first assay: C1=CC=C(C=C1)[C@H](COC2=CC3=C(C=C2)NC(=O)N3)NC(=O)C4=CC=CN(C4=O)CC5=CC(=C(C=C5)F)F
Nature of the assay: log2 fold change, soluble protein after heating vs DMSO (PISA); higher = thermal stabilisation; K562 cells, 10 uM, 30 min; active = over 0.2 and 3.5 SD of the protein, either way, in both replicates (recomputed). The gist of the method:
(§1)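 For each measurement, 10 μM compound was applied for 30 min to K562 cells at 2×10^6 cells/mL. Aliquots were heated for 3 min across 48°C-58°C, pooled, and extracted in PBS with 0.5% NP-40 at 4°C; the supernatant after 21,000xg for 90 min was soluble protein. This was quantified by TMTpro 16plex LC-MS/MS with channel sums equalised, and thermal stability was reported relative to control samples from duplicates, on a log2 fold-change scale.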
As for U2AF1L5 (UniProt P0DN76), the log2 fold change is -0.008.

With TOM1 (UniProt O60784), the log2 fold change is -0.077.

As for UBIAD1 (UniProt Q9Y5Z9), the log2 fold change was 0.012.

Take UBE3B (UniProt Q7Z3V4): the log2 fold change is -0.081.

Consider VPS41 (UniProt P49754), for which the log2 fold change was -0.028.

WBP4 (UniProt O75554): the log2 fold change was 0.012.

In the case of TSC2 (UniProt P49815), the log2 fold change was 0.062.

Turning to WARS1 (UniProt G3V277), the log2 fold change is -0.075.

Regarding WDR75 (UniProt Q8IWA0), the log2 fold change is -0.031.

In the case of TUT4 (UniProt Q5TAX3), the log2 fold change is -0.029.

TXNRD1 isoform 7 (UniProt Q16881): the log2 fold change is 0.046.

On to TMEM41A (UniProt Q96HV5), for which the log2 fold change is 0.01.

Turning to TMEM179B (UniProt Q7Z7N9), the log2 fold change was -0.065.

Turning to WASHC2C, A0A096LPC5, the log2 fold change is 0.015.

Turning to WDR46, A0A0G2JJL1, the log2 fold change is 0.129.

In the case of TTC26, the log2 fold change is 0.06.

Regarding TOM1L1 (UniProt O75674), the log2 fold change was -0.019.

In the case of WDR4 (UniProt P57081), the log2 fold change was -0.074.

Consider UFD1 isoform 1 (UniProt Q92890), for which the log2 fold change was -0.011.

Regarding TMEM268 isoform 3 (UniProt Q5VZI3), the log2 fold change was -0.008.

Turning to TTC33 (UniProt Q6PID6), the log2 fold change is -0.142.

Turning to TRIQK (UniProt Q629K1), the log2 fold change was 0.098.

Take VDAC1 (UniProt C9JI87): the log2 fold change is -0.132.

TMEM192 (UniProt Q8IY95): the log2 fold change was 0.02.

In the case of UFM1 (UniProt P61960), the log2 fold change is -0.019.

As for UBAP2L (UniProt F8W726), the log2 fold change was -0.05.

In the case of UTP14A (UniProt Q9BVJ6), the log2 fold change was 0.039.

Turning to UBXN10 (UniProt Q96LJ8), the log2 fold change is 0.011.

As to TMEM184C (UniProt Q9NVA4), the log2 fold change was 0.

Compound in another assay: CC1=C(SC2=C1C(=N[C@H](C3=NN=C(N32)C)CC(=O)N)C4=CC=C(C=C4)Cl)C
The description is as above. The gist of the method: as §1
Consider UBIAD1 (UniProt Q9Y5Z9), for which the log2 fold change was 0.029.

On to UBE3B (UniProt Q7Z3V4), for which the log2 fold change is -0.147.

Regarding VPS41 (UniProt P49754), the log2 fold change is 0.06.

Take TRIM5 (UniProt Q9C035): the log2 fold change is 0.021.

Consider TVP23C (UniProt Q96ET8), for which the log2 fold change was 0.048.

WBP4 (UniProt O75554): the log2 fold change is 0.009.

On to TSC2 (UniProt P49815), for which the log2 fold change was 0.099.

On to WDR75 (UniProt Q8IWA0), for which the log2 fold change is -0.24.

As to TUT4 (UniProt Q5TAX3), the log2 fold change was -0.181.

With XRCC1 (UniProt P18887), the log2 fold change is 0.091.

As to TMEM104 (UniProt Q8NE00), the log2 fold change was 0.001.

Regarding TMEM179B (UniProt Q7Z7N9), the log2 fold change is 0.081.

With WASHC2C, A0A096LPC5, the log2 fold change is 0.012.

Take TOM1L1 (UniProt O75674): the log2 fold change was 0.045.

For the target TOM1L2 (UniProt Q6ZVM7), the log2 fold change was 0.138.

Take WDR4 (UniProt P57081): the log2 fold change was 0.048.

With ULBP1 (UniProt Q9BZM6), the log2 fold change was 0.014.

Consider UFD1 isoform 1 (UniProt Q92890), for which the log2 fold change was 0.038.

As to TMEM268 isoform 3 (UniProt Q5VZI3), the log2 fold change was 0.

In the case of TTC33 (UniProt Q6PID6), the log2 fold change is 0.018.

TRIQK (UniProt Q629K1): the log2 fold change was 0.028.

As for VDAC1 (UniProt C9JI87), the log2 fold change was -0.004.

In the case of TMEM192 (UniProt Q8IY95), the log2 fold change was -0.03.

UFM1 (UniProt P61960): the log2 fold change was 0.363.

As to UTP14A (UniProt Q9BVJ6), the log2 fold change is -0.276.

Regarding UBXN10 (UniProt Q96LJ8), the log2 fold change is 0.014.

For the target TMEM184C (UniProt Q9NVA4), the log2 fold change was 0.078.

Compound in a further assay: CC1=C2C(=CC=C1)N=C(N(C2=O)C3=CC=CC=C3C)CN4C=NC5=C(N=CN=C54)N
The assay is described as above. The gist of the method: as §1
Take U2AF1L5 (UniProt P0DN76): the log2 fold change was -0.075.

With UBIAD1 (UniProt Q9Y5Z9), the log2 fold change was 0.068.

For the target VPS41 (UniProt P49754), the log2 fold change is 0.152.

Turning to TRIM5 (UniProt Q9C035), the log2 fold change was 0.023.

In the case of TVP23C (UniProt Q96ET8), the log2 fold change is 0.041.

Consider WBP4 (UniProt O75554), for which the log2 fold change was -0.024.

Regarding WARS1 (UniProt G3V277), the log2 fold change was 0.283.

For WDR75 (UniProt Q8IWA0), the log2 fold change is 0.002.

As for TUT4 (UniProt Q5TAX3), the log2 fold change is 0.214.

In the case of TXNRD1 isoform 7 (UniProt Q16881), the log2 fold change is 0.138.

As for TMEM41A (UniProt Q96HV5), the log2 fold change was 0.06.

Consider WASHC2C, A0A096LPC5, for which the log2 fold change was 0.008.

WDR46, A0A0G2JJL1: the log2 fold change is -0.546.

Consider TTC26, for which the log2 fold change is 0.02.

For TOM1L1 (UniProt O75674), the log2 fold change was 0.034.

Turning to TOM1L2 (UniProt Q6ZVM7), the log2 fold change was 0.101.

As for WDR4 (UniProt P57081), the log2 fold change is -0.004.

On to ULBP1 (UniProt Q9BZM6), for which the log2 fold change was -0.001.

For the target UFD1 isoform 1 (UniProt Q92890), the log2 fold change was 0.033.

Consider TTC33 (UniProt Q6PID6), for which the log2 fold change was 0.073.

Regarding TMEM192 (UniProt Q8IY95), the log2 fold change was 0.018.

For UFM1 (UniProt P61960), the log2 fold change is 0.049.

Take UTP14A (UniProt Q9BVJ6): the log2 fold change was -0.154.

Turning to UBXN10 (UniProt Q96LJ8), the log2 fold change was 0.024.

Turning to TMEM184C (UniProt Q9NVA4), the log2 fold change is 0.022.
